For eight compounds, Potency results are on record in PubChem BioAssay (Tox21).

Assay [1] is described as follows: Nuclear factor erythroid 2-related factor 2/antioxidant responsive element (Nrf2/ARE) small molecule agonists: qHTS cell viability counter screen in human keratinocytes (AID 1919968; active means well fitted curve in the direction sought with a large enough effect in the repeat runs; an effect the other way counts as inactive or inconclusive; further: nearly all actives have a fitted effect of over 55% in size; further: potency means the concentration at half of the fitted maximal effect). An outline of the steps: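 KeratinoSens cells (HaCaT keratinocytes stably carrying an ARE-luciferase reporter) were seeded at 1,500 cells/well and rested 5 h at 37 C/5% CO2. They were then exposed to compounds in DMSO for 23 h. Viability was read by CellTiter-Fluor fluorescence after 1 h.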
On the technique in general: In qHTS, concentration-response curves come from the screen itself.

Assay [2] is described as follows: Nuclear factor erythroid 2-related factor 2/antioxidant responsive element (Nrf2/ARE) small molecule agonists: luciferase reporter gene qHTS assay in human keratinocytes (AID 1919969). Further: nearly all actives have a fitted effect of over 35% in size. Further: potency means the concentration at half of the fitted maximal effect. For orientation: A reporter such as luciferase makes a cellular process visible.
Assay [3] addresses Gonadotropin-releasing hormone receptor (Homo sapiens) (UniProt P30968). The experiment in a line: Human gonadotropin-releasing hormone receptor (GnRHR) small molecule agonists, calcium flux assay in GnRHR-HEK293 cells (AID 1920063). Further: nearly all actives have a fitted effect of over 35% in size. An outline of the steps:
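HEK293 cells stably expressing human GnRHR were plated 18 h at 37 °C, loaded with calcium dye 1 h at 37 °C, then given compound in agonist mode; fluorescence (Ex/Em 480/540) read kinetically for 3 min at 1 s intervals.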

Assay [4] has as its target KiSS-1 receptor (Homo sapiens) (UniProt Q969F8). The experiment in a line: Human kisspeptin (KISS1R) small molecule agonists, calcium flux assay in KISS1R-HEK293 cells (AID 1920064; active means well fitted curve in the direction sought with a large enough effect in the repeat runs; an effect the other way counts as inactive or inconclusive). The method in brief: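 HEK293 cells stably expressing human KISS1R were plated 18 h at 37 °C, loaded with calcium dye for 1 h at 37 °C, then given compound by pin tool. Fluorescence (Ex/Em 480/540) was read kinetically for 3 min.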

A short description of assay [5]: G protein-coupled receptor (GPCR) small molecule agonists, calcium flux assay: HEK293 wild type cell line counter screen (AID 1920065). The method in brief: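 Cells were plated and cultured 18 h at 37 C/5% CO2, then loaded with calcium dye for 1 h at 37 C. Compounds in DMSO were pin-transferred in agonist mode, and fluorescence (Ex/Em 480/540) was read kinetically for 3 min at 1 s intervals.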
(In general: Calcium flux is commonly read through the fluorescence of an indicator in the cells.)

A short description of assay [6]: p53 small molecule agonists, cell-based qHTS assay with human liver microsomes (AID 1963577). An outline of the steps:
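p53RE-bla cells, 4,000/well, compound added after 5 h, with human liver microsomes 0.5 mg/mL and NADPH 0.5 mg/mL final; 16 h at 37 C, then LiveBLAzer 2 h RT, fluorescence.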

A short description of assay [7]: p53 small molecule agonists, cell-based qHTS assay with rat liver microsomes (AID 1963578). An outline of the steps: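 p53RE-bla cells, 4,000/well, pre-incubated 5 h, then given compounds plus rat liver microsomes (0.5 mg/mL final) and NADPH (0.5 mg/mL final). Incubation 16 h at 37 C; beta-lactamase reporter read by LiveBLAzer fluorescence after 2 h at room temperature.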

Assay [8] is described as follows: p53 small molecule agonists, cell-based qHTS assay with human liver microsomes: qHTS cell viability counter screen (AID 1963579). Further: nearly all actives have a fitted effect of over 45% in size. The method in brief:
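p53RE-bla cells, 4,000/well, dosed 5 hours after plating, with human liver microsomes (0.5 mg/mL final) plus NADPH (0.5 mg/mL final), 16 hours at 37 C. Viability read as CellTiter-Glo luminescence after 30 min at room temperature.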

Assay [9] is described as follows: p53 small molecule agonists, cell-based qHTS assay with rat liver microsomes: qHTS cell viability counter screen (AID 1963580). Further: nearly all actives have a fitted effect of over 45% in size. An outline of the steps:
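p53RE-bla HCT-116 cells (4,000/well) rested 5 h at 37 C, then given Tox21 compounds in DMSO with rat liver microsomes (0.5 mg/mL final) plus NADPH (0.5 mg/mL final) for 16 h at 37 C. Viability read by CellTiter-Glo luminescence after 30 min at room temperature.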

A short description of assay [10]: p53 small molecule agonists, cell-based qHTS assay: qHTS cell viability counter screen (AID 1963581). Further: nearly all actives have a fitted effect of over 45% in size. An outline of the steps: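 p53RE-bla HCT-116 cells were exposed to compounds for 16 h at 37 C; after the beta-lactamase FRET read in the same wells, CellTiter-Glo was added and luminescence (intracellular ATP) read after 30 min at room temperature.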
Assay [11] can be described thus: p53 small molecule agonists, cell-based qHTS assay (AID 1963582; active means well fitted activation curve with a large enough effect in the signal ratio in the repeat runs, not every such curve was filed as active; the % refers to the signal ratio). An outline of the steps: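 p53RE-bla beta-lactamase reporter cells rested 5 h at 37 C/5% CO2, then received compounds in DMSO by pin transfer and were incubated 16 h at 37 C. LiveBLAzer B/G FRET substrate was loaded for 2 h at room temperature before fluorescence reading.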
In assay [12] the target is 5-hydroxytryptamine receptor 2A (Homo sapiens) (UniProt P28223). As to the kind of experiment: 5-hydroxytryptamine receptor 2A (HTR2A) small molecule antagonists, cell-based qHTS assay (AID 1963586). Further: nearly all actives have a fitted effect of over 45% in size. An outline of the steps: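 Antagonist-mode intracellular calcium assay: DOI (4 nM) added after 5 min compound pre-incubation at room temperature to dye-loaded HTR2A-CHO cells. Fluorescence followed for 3 min, sampled every second.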
Chain of 5-hydroxytryptamine receptor 2A (Homo sapiens) (P28223 whole entry, looked up): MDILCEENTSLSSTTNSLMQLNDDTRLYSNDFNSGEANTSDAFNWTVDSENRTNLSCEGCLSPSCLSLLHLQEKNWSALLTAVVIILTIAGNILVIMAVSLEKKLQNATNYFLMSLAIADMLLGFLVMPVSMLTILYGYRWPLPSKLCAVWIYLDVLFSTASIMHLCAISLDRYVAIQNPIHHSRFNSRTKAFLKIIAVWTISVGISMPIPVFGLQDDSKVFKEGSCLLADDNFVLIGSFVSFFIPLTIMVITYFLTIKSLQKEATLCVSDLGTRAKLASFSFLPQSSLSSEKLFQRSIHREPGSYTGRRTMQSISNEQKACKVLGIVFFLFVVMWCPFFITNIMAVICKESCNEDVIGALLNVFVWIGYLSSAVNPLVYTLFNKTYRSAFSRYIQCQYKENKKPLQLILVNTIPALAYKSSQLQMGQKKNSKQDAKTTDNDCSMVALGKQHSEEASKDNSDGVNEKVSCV

Assay [13] has the same target. As to the kind of experiment: 5-hydroxytryptamine receptor 2A (HTR2A) small molecule agonists, cell-based qHTS assay (AID 1963587). Further: nearly all actives have a fitted effect of over 30% in size. The method in brief:
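HTR2A-CHO cells, plated 18 h at 37 C/5% CO2, dye-loaded 1 h at 37 C; compounds in DMSO added by pin tool (agonist mode). Intracellular calcium flux read as kinetic fluorescence on FDSS over 2 min at 1 s intervals.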

Assay [14] concerns the target Muscarinic acetylcholine receptor M1 (Homo sapiens) (UniProt P11229). The experiment in a line: Cholinergic receptor muscarinic 1 (CHRM1) small molecule antagonists, cell-based qHTS assay (AID 1963588). Further: nearly all actives have a fitted effect of over 40% in size. The method in brief: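 CHRM1-CHO calcium-flux assay, antagonist mode. Cells were seeded 18 h, dye-loaded 1 h at 37 C and given compound for 5 min at RT, then acetylcholine was added at 50nM. FDSS fluorescence was read 3 min; 15 concentrations, three runs.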

For assay [15] the target is unchanged. The experiment in a line: Cholinergic receptor muscarinic 1 (CHRM1) small molecule agonists, cell-based qHTS assay (AID 1963589). Further: nearly all actives have a fitted effect of over 35% in size. An outline of the steps:
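CHO cells stably expressing human CHRM1, seeded 18 h at 37 C/5% CO2, dye-loaded 1 h at 37 C, then given compound in agonist mode; intracellular calcium fluorescence read kinetically at 1 s intervals. Fifteen concentrations, three independent runs.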

Assay [16] is described as follows: cAMP Responsive Elements (CRE) small molecule agonists, cell-based qHTS assay (AID 1963590). An outline of the steps: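 CRE-bla HEK 293T cells in DMEM with 10% dialyzed FBS, NEAA, pyruvate and 25 mM HEPES were plated 18 h at 37 C/5% CO2, then exposed to compounds in DMSO for 3 h before LiveBLAzer B/G FRET substrate addition.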
A short description of assay [17]: cAMP Responsive Elements (CRE) small molecule antagonists, cell-based qHTS assay (AID 1963591; active means well fitted inhibition curve with a large enough effect in the signal ratio in the repeat runs, not every such curve was filed as active; the % refers to the signal ratio). The method in brief:
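CRE-bla HEK293T cells were plated 18 h at 37 °C/5% CO2, pinned with compound in DMSO, then stimulated with NKH477 at 0.25 uM final for 3 h. LiveBLAzer B/G FRET substrate was added and plates incubated 2 h at room temperature.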

In assay [18] the target is Beta-2 adrenergic receptor (Homo sapiens) (UniProt P07550). The experiment in a line: Adrenergic beta2 receptor (ADRB2) small molecule antagonists, cell-based qHTS assay (AID 1963592). Further: series mostly up to about 92 µM; nearly all actives have a fitted effect of over 50% in size. The method in brief: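 Cells (CHO, stable ADRB2 overexpression) incubated 18-20hr at 37C; compounds added from DMSO; agonist mix (1nM isoproterenol, 100uM IBMX, 25uM Ro-20-1724) added; 0.5hr RT; d2-cAMP and anti-cAMP-cryptate added; 1hr RT; 665/615 nm read.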
Chain of Beta-2 adrenergic receptor (Homo sapiens) (P07550 whole entry, looked up): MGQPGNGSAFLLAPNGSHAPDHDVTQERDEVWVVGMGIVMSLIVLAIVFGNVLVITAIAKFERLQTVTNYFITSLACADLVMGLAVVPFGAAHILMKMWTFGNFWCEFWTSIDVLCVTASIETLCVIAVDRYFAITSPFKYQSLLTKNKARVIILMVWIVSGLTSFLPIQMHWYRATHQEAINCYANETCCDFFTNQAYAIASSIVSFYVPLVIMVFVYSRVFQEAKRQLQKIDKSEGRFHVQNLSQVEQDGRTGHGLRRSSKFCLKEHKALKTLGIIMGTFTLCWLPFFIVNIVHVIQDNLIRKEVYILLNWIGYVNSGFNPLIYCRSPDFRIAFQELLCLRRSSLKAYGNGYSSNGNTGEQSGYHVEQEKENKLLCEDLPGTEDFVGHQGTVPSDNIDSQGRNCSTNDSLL

Assay [19] has as its target D(2) dopamine receptor (Homo sapiens) (UniProt P14416). As to the kind of experiment: Dopamine D2 receptor (DRD2) small molecule agonists, cell-based qHTS assay (AID 1963594). Further: nearly all actives have a fitted effect of over 35% in size. The method in brief:
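HEK293 cells stably expressing DRD2 were cultured 24 h at 37 C, then given Ro20-1724 (0.1 mM final) and compounds for 10 min at room temperature. NKH477 (200nM) was then added for 30 min. cAMP was read by HTRF.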

For assay [20] the target is unchanged. As to the kind of experiment: Dopamine D2 receptor (DRD2) small molecule antagonists, cell-based qHTS assay (AID 1963595; active means well fitted inhibition curve with a large enough effect in the signal ratio in the repeat runs, with a control signal flat; the % refers to the signal ratio). The method in brief:
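HEK293 cells stably expressing DRD2, preincubated with 0.1 mM Ro20-1724 and compounds 10 min, were stimulated with 200 nM NKH477 plus 12 nM quinpirole for 30 min at room temperature; cAMP measured by HTRF (665/620 nm).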

Inconclusive results are not listed. Some compounds were tested as several samples or in several runs, with calls that do not always agree. Activity calls are given as the source filed them. Unless noted, the call rests on the fitted dose curve.

Chain of D(2) dopamine receptor (Homo sapiens) (P14416 whole entry, looked up): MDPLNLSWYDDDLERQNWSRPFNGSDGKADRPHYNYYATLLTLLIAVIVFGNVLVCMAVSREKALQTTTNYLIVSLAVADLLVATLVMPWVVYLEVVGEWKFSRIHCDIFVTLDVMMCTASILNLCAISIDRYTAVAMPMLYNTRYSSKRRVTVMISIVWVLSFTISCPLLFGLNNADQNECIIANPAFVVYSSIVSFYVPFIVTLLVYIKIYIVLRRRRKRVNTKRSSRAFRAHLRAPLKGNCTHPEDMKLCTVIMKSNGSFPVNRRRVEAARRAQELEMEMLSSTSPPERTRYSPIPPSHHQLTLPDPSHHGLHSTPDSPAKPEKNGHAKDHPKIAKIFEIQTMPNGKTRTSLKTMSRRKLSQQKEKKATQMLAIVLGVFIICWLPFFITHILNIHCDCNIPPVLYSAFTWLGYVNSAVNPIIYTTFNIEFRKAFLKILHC
Chain of Muscarinic acetylcholine receptor M1 (Homo sapiens) (P11229 whole entry, looked up): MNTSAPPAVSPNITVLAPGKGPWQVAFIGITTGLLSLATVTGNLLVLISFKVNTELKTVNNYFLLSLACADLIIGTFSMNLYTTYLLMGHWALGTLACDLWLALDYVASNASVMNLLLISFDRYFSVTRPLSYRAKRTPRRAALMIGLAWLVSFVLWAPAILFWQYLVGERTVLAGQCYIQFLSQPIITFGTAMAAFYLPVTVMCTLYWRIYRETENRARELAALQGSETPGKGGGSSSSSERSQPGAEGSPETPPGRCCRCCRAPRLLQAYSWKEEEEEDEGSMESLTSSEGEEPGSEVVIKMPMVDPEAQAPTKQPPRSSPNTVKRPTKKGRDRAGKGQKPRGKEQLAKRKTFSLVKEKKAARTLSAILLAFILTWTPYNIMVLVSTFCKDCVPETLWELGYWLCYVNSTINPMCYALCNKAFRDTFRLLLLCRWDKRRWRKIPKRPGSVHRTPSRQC
Chain of Gonadotropin-releasing hormone receptor (Homo sapiens) (P30968 whole entry, looked up): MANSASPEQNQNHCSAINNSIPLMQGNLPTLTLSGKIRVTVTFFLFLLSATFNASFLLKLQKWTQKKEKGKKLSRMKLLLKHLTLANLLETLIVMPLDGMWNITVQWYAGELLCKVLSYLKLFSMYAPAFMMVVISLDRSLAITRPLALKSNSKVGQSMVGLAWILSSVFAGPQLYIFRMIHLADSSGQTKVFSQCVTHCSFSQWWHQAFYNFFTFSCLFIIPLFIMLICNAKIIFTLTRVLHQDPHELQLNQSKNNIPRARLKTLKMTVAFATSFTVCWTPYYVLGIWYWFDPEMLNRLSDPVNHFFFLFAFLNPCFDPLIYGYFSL
Chain of KiSS-1 receptor (Homo sapiens) (Q969F8 whole entry, looked up): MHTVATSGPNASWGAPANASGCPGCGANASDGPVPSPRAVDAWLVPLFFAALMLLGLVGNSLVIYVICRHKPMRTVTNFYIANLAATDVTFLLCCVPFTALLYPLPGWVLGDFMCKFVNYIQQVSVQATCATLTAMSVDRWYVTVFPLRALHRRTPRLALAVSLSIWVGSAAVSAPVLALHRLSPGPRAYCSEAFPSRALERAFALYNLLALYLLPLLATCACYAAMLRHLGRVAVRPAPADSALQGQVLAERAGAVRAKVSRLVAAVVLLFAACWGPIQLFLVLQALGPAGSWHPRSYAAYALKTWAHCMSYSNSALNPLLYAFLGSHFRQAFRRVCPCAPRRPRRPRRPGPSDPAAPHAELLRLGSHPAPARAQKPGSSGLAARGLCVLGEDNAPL

In the case of `c1ccc(OCCOc2ccccc2)cc1`, the Potency entry in [1], in [2], in [3], in assay [4], in assay [5] and in [6] was “inactive” throughout. In addition, the Potency entry in assay [7], in assay [8], in assay [9], in assay [10], in assay [11] and in assay [12] was “inactive” in each case. The Potency entry in assay [13], in [14], in assay [15], in assay [16], in assay [17] and in assay [18] was “inactive” throughout. Moreover, the Potency result in assay [19] and in assay [20] was “inactive” each time.
In the case of `C=CC(=O)NC(C)(C)CS(=O)(=O)O`, the Potency result in assay [1], in assay [2], in [3], in [4], in assay [5] and in assay [6] was “inactive” in each case. Besides, the Potency entry in assay [7], in assay [8], in [9], in assay [10], in assay [11] and in assay [12] was “inactive” each time. In addition, the Potency entry in [13], in [14], in [15], in [16], in [17] and in assay [18] was “inactive” each time. Further, the Potency result in assay [19] and in assay [20] was “inactive” throughout.
Regarding `CCC(O)OC(O)CC` (centres undefined), the Potency result in [1], in [2], in [3], in assay [4], in [5] and in [6] was “inactive” each time. Also, the Potency entry in assay [7], in assay [8], in assay [9], in assay [10], in assay [11] and in assay [12] was “inactive” in each case. The Potency entry in [13], in assay [14], in assay [15], in assay [16], in [17] and in assay [18] was “inactive” each time. Moreover, the Potency entry in assay [19] and in [20] was “inactive” in each case.
`CCCCCCCCCCN`: the Potency result in assay [1], in assay [2], in assay [3], in [4], in [5] and in [6] was “inactive” throughout. Besides, the Potency entry in [7], in assay [8], in [9], in assay [10], in assay [11] and in assay [12] was “inactive” in each case. The Potency entry in assay [13], in [14], in assay [15], in assay [16], in assay [17] and in assay [18] was “inactive” each time. Moreover, in [19], the Potency entry is “inactive”.
On to `CCCCCCOCCO`, for which the Potency entry in [1], in [2], in [3], in [4], in assay [5] and in assay [6] was “inactive” in each case. Moreover, the Potency entry in assay [7], in assay [8], in [9], in assay [10], in assay [11] and in [12] was “inactive” throughout. For the same compound, the Potency entry in assay [13], in assay [14], in assay [15], in assay [16], in [17] and in assay [18] was “inactive” each time. Moreover, the Potency entry in assay [19] and in [20] was “inactive” each time.
Turning to `Cc1ccc2c(c1)C(=O)OC2=O`, the Potency entry in assay [1], in assay [2], in [3], in assay [4], in [5] and in assay [6] was “inactive” each time. For the same compound, the Potency result in assay [7], in [8], in [9], in assay [10], in assay [11] and in assay [12] was “inactive” each time. The Potency entry in assay [13], in [14], in assay [15], in assay [16], in assay [17] and in [18] was “inactive” in each case. In addition, the Potency entry in [19] and in [20] was “inactive” throughout.
As for `CCCCC(CC)COC(=O)c1ccc(C(=O)OCC(CC)CCCC)cc1` (centres undefined), the Potency entry in assay [1], in assay [2], in assay [3], in assay [4], in assay [5] and in assay [6] was “inactive” throughout. Besides, the Potency entry in assay [7], in assay [8], in assay [9], in assay [10], in assay [11] and in assay [12] was “inactive” in each case. Further, the Potency entry in assay [13], in assay [14], in assay [15], in [16], in assay [17] and in assay [18] was “inactive” in each case. Besides, the Potency entry in assay [19] and in assay [20] was “inactive” throughout.
For `c1ccc2[nH]ccc2c1`, the Potency in assay [1] was 8.49 µM (active) and inactive; in assay [2] it was 6.01 µM (active) and inactive. For the same compound, the Potency entry in [3], in assay [4], in [5], in assay [6], in assay [7] and in assay [8] was “inactive” each time. The Potency entry in assay [9], in assay [10], in [11], in assay [12], in [13] and in assay [14] was “inactive” in each case. The Potency result in assay [15], in [16], in [17], in assay [18], in [19] and in assay [20] was “inactive” throughout.
